Test results from PubChem BioAssay (Tox21).
Results filed as inconclusive are left out. Unmarked numbers belong to inactive results. The source made the active and inactive calls. Unless noted, the call rests on the fitted dose curve; in most records, active means well fitted activation curve with a large enough effect in the repeat runs; inconclusive means weak or mixed curves; inactive means no such curve, though single readings can be large or run the other way.

Assay: qHTS assay for small molecule agonists of the p53 signaling pathway (AID 651631; calls by dose curve)
Conditions: HCT-116 p53RE-bla reporter, beta-lactamase FRET ratio, 16 h; series mostly up to 73.3 µM
Outline: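 Testing took place in human colorectal HCT-116 cells with stable p53RE-driven beta-lactamase. After 16 h of compound exposure at 37 °C, a FRET substrate was added and fluorescence recorded 2 h later.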
Further: nearly all actives have a fitted effect of over 15% in size.
On the % scale 0 is the no-effect control and ±100 the full control effect.

| Compound | outcome | activation |
| --- | --- | --- |
| COC(=O)NC(=S)Nc1ccccc1NC(=S)NC(=O)OC | inactive |  |
| CCCCCOC(=O)c1ccccc1C(=O)OCCCCC | inactive |  |
| CC(C)OC(=O)Nc1ccccc1 | inactive |  |
| C#CC(C)(C)NC(=O)c1cc(Cl)cc(Cl)c1 | inactive |  |
| CC(C)C1(C)N=C(c2nc3ccccc3cc2C(=O)O)NC1=O (centres undefined) | inactive |  |
| Clc1ccc(Cl)cc1 | inactive |  |
| C=C(C)CCl |  | -2.09% [at 8.3 µM] |
| CC(C)(Cl)Cl | inactive |  |
| O=S(=O)(c1ccc(O)cc1)c1ccc(O)cc1 | inactive |  |
| Oc1ccccc1Cl | inactive |  |
| O=NN1CCCCCCC1 | inactive |  |
| Cc1cc(-c2cc(C)c(N)c(C)c2)cc(C)c1N | inactive |  |
| CN(C)N=O | inactive |  |
| CCCC1COC(Cn2cncn2)(c2ccc(Cl)cc2Cl)O1 (centres undefined) | inactive |  |
| BrCCBr | inactive |  |
| Nc1ccc(Cc2ccc(N)cc2)cc1 | inactive |  |
| CCCCCCCCCCCC#N | inactive |  |
| COP(N)(=O)SC (centres undefined) | inactive |  |
| CCC12COCN1COC2 | inactive |  |

| Compound | outcome | activation |
| --- | --- | --- |
| O=[N+]([O-])c1ccc([As](=O)(O)O)cc1 | inactive |  |
| CC(C)(C)C(O)(CCc1ccc(Cl)cc1)Cn1cncn1 (centres undefined) | inactive |  |
| O=C(O)c1ccccn1 | inactive |  |
| Cn1cc(-c2ccccc2)c(=O)c(-c2cccc(C(F)(F)F)c2)c1 | inactive |  |
| CC(NC(C)(C)C)C(=O)c1cccc(Cl)c1 (centres undefined) | inactive |  |
| CN=C=S | inactive |  |
| CCN(CC)c1ccccc1 | inactive |  |
| c1cc2c3c(cccc3c1)CC2 | inactive |  |
| CCC[N+](=O)[O-] | inactive |  |
| CCOP(=S)(OCC)SCCSCC | inactive |  |
| CCN(CC)CCO | inactive |  |
| CCCN(CCC)N=O | inactive |  |
| c1ccc(OP(Oc2ccccc2)Oc2ccccc2)cc1 | inactive |  |
| c1ccc(-c2ccccc2)cc1 | inactive |  |
| Nc1ccccc1C(=O)O | inactive |  |
| CCOP(OCC)OCC | inactive |  |
| ClCc1cccnc1 | inactive |  |
| NCC(O)c1ccc(O)cc1 (centres undefined) | inactive |  |

Assay: qHTS assay for small molecules that induce genotoxicity in human embryonic kidney cells expressing luciferase-tagged ATAD5 (AID 651632)
Conditions: HEK293T ATAD5-luciferase induction, 16 h; series mostly up to 83.3 µM
Outline: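 Test compounds were delivered by pin tool onto HEK293T reporter cells (2,000/well) expressing ATAD5 fused to luciferase. After 16 hr at 37C, 5% CO2, Amplite was added for 30 min at room temperature and luminescence was measured.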

| Compound | outcome |
| --- | --- |
| COC(=O)NC(=S)Nc1ccccc1NC(=S)NC(=O)OC | inactive |
| CCCCCOC(=O)c1ccccc1C(=O)OCCCCC | inactive |
| CC(C)OC(=O)Nc1ccccc1 | inactive |
| C#CC(C)(C)NC(=O)c1cc(Cl)cc(Cl)c1 | inactive |
| CC(C)C1(C)N=C(c2nc3ccccc3cc2C(=O)O)NC1=O (centres undefined) | inactive |
| Clc1ccc(Cl)cc1 | inactive |
| C=C(C)CCl | inactive |
| CC(C)(Cl)Cl | inactive |
| O=S(=O)(c1ccc(O)cc1)c1ccc(O)cc1 | inactive |
| Oc1ccccc1Cl | inactive |
| O=NN1CCCCCCC1 | inactive |
| Cc1cc(-c2cc(C)c(N)c(C)c2)cc(C)c1N | inactive |
| CN(C)N=O | inactive |
| CCCC1COC(Cn2cncn2)(c2ccc(Cl)cc2Cl)O1 (centres undefined) | inactive |
| BrCCBr | inactive |
| Nc1ccc(Cc2ccc(N)cc2)cc1 | inactive |
| CCCCCCCCCCCC#N | inactive |
| COP(N)(=O)SC (centres undefined) | inactive |
| CCC12COCN1COC2 | inactive |

| Compound | outcome |
| --- | --- |
| O=[N+]([O-])c1ccc([As](=O)(O)O)cc1 | inactive |
| CC(C)(C)C(O)(CCc1ccc(Cl)cc1)Cn1cncn1 (centres undefined) | inactive |
| O=C(O)c1ccccn1 | inactive |
| Cn1cc(-c2ccccc2)c(=O)c(-c2cccc(C(F)(F)F)c2)c1 | inactive |
| CC(NC(C)(C)C)C(=O)c1cccc(Cl)c1 (centres undefined) | inactive |
| CN=C=S | inactive |
| CCN(CC)c1ccccc1 | inactive |
| c1cc2c3c(cccc3c1)CC2 | inactive |
| CCC[N+](=O)[O-] | inactive |
| CCOP(=S)(OCC)SCCSCC | inactive |
| CCN(CC)CCO | inactive |
| CCCN(CCC)N=O | inactive |
| c1ccc(OP(Oc2ccccc2)Oc2ccccc2)cc1 | inactive |
| c1ccc(-c2ccccc2)cc1 | inactive |
| Nc1ccccc1C(=O)O | inactive |
| CCOP(OCC)OCC | inactive |
| ClCc1cccnc1 | inactive |
| NCC(O)c1ccc(O)cc1 (centres undefined) | inactive |
